# Test results taken from PubChem BioAssay (NCATS).
# Inconclusive results are not listed. Calls of active or inactive are those of the source. The call rests on the fitted dose curve; in most records, active means well fitted inhibition curve with a large enough effect; inconclusive means small, poorly fitted or top-dose-only effect; inactive means no such curve, though single readings can be large or run the other way.
# Target: Tumor susceptibility gene 101 protein (Homo sapiens) (UniProt Q99816)
# Sequence (Q99816 whole entry, looked up): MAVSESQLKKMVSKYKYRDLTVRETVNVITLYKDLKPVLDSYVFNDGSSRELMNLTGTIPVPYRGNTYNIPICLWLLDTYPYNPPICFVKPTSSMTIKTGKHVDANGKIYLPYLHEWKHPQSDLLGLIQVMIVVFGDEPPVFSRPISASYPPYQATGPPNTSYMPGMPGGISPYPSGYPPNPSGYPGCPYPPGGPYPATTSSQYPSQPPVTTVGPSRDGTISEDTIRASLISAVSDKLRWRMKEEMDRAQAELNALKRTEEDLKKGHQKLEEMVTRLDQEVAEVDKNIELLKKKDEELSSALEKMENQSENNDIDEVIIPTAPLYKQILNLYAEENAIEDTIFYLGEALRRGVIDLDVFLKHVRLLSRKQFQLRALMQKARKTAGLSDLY
# Assay: qHTS Assay for Iinhibitors of HIV-1 Budding by Blocking the Interaction of PTAP/TSG101: Hit Validation (AID 651600); further: nearly all actives have a fitted effect of over 70% in size
# Conditions: PTAP peptide/TSG101 UEV interaction, biochemical assay; series mostly up to 57.5 µM; activity change, negative = inhibition: at the top concentration
# Summary of the method: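 Compounds are added to the Tsg101 binding domain (10 uM final) in pH 7.5 HEPES buffer. FITC-PTAP peptide follows at 50 nM final. After 20 min at r.t., polarized FITC emission is measured.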
# On the % scale 0 is the no-effect control and ±100 the full control effect; potency means the concentration at half of the fitted maximal effect.
Compound,"activity change, negative = inhibition",Potency
c1ccc2c(c1)CCCN2Cc1nnnn1CC1CCCO1 (stereo not given),-24.7% (inactive),
CCc1cccc(CC)c1NC(=O)CSc1nnc(C2CC2)n1C,-0.886% (inactive),
Cc1ccc(C2C=C(c3ccccc3)Nc3nc(NS(=O)(=O)c4ccccc4)nn32)cc1 (stereo not given),0.587% (inactive),
Cc1ccc(C(=O)Nc2ccc(C(=O)O)cc2)cc1S(=O)(=O)NCc1ccccc1,1.48% (inactive),
CCOC(=O)N1CCN(c2nc3ccccc3nc2C(C#N)S(=O)(=O)c2ccc(C)cc2)CC1 (stereo not given),-8.86% (inactive),
CCN(CC)CCCNc1ccc2ncn3c4ccc(O)cc4c(=O)c1c23,,4.61 µM (active)
O=C(C1=C(O)C(=O)N(c2nccs2)C1c1ccccc1)c1cc2ccccc2o1 (stereo not given),,5.17 µM (active)
CCOc1cc(/C=C(\C#N)c2nc(-c3cccs3)c(NC(C)=O)s2)ccc1O,-2.43% (inactive),
O=S(=O)(Nc1nc2n(n1)C(c1ccccc1)C=C(c1ccc(Cl)cc1)N2)c1ccccc1 (stereo not given),-16.2% (inactive),
O=c1[nH]nc(-c2ccc(F)cc2)cc1Cc1ccc(F)cc1,4.58% (inactive),
CN(C)CCNc1ccc2ncn3c4ccc(O)cc4c(=O)c1c23,,8.19 µM (active)
CSCC(C)N1CCC(n2nccc2NC(=O)CCCc2ccccc2)CC1 (stereo not given),,13 µM (active)
CN1CCc2c(sc(NC(=O)CSc3ccc(F)cc3)c2-c2nc3ccccc3s2)C1,-0.341% (inactive),
Nc1c(C(=O)c2cccs2)sc2nsc(SCCN3CCCCC3)c12,,14.6 µM (active)
O=c1[nH]c2c(s1)C=Nc1ccccc1N2,,9.19 µM (active)
Cc1cc2c(cc1C)NC(c1c(C)n(C)n(-c3ccccc3)c1=O)C1=C(CC(C)(C)CC1=O)N2 (stereo not given),6.09% (inactive),
Cn1c2ccc(F)cc2c2nc3ccccc3nc21,-28.8% (inactive),
N#Cc1c(C#N)c(O)c2ccccc2c1O,-14.3% (inactive),
O=C1/C(=N\S(=O)(=O)c2cccs2)C([n+]2cccc(Cc3ccccc3)c2)=C([O-])c2ccccc21,,16.3 µM (active)
Cn1c(=O)c(NCCc2ccccc2)c2c3c(cccc31)C(=O)c1ccccc1-2,,2.59 µM (active)

Compound,"activity change, negative = inhibition",Potency
CC1=CC(=C(C#N)c2nc3ccccc3s2)C=C(C)N1CC1CCCO1 (stereo not given),,16.3 µM (active)
CCC(=O)Oc1ccc2c(c1)O/C(=C\c1ccco1)C2=O,,16.3 µM (active)
CSc1nc(-c2cccs2)c(C#N)c(=O)[nH]1,-23.6% (inactive),
COc1ccc(-c2cc(C(=O)N3CC(C)CC(C)C3)c3ccccc3n2)cc1OC (stereo not given),14.9% (inactive),
CS(=O)(=O)Nc1nc2n(n1)C(c1ccccc1)C=C(c1ccc(Br)cc1)N2 (stereo not given),,32.6 µM (active)
COc1ccc(CCn2c(=N)c(S(=O)(=O)c3ccc(Cl)cc3)cc3c(=O)n4ccccc4nc32)cc1,,6.51 µM (active)
COc1ccc(CCn2c(NN=C(C)C)nc3c2c(=O)[nH]c(=O)n3C)cc1,11.2% (inactive),
CC1=CC(=C(C#N)c2nc3ccccc3s2)C=C(C)N1c1ccc(F)cc1F,,13 µM (active)
CC1(C)CC(=O)C2=C(C1)OC(N)=C(C#N)C2c1cc2c(cc1[N+](=O)[O-])OCO2 (stereo not given),-13.6% (inactive),
Nc1nnnn1/N=C/c1cc(Cl)cc(Cl)c1O,,18.3 µM (active)
CCCCn1c(SCC(=O)c2cc(OC)ccc2OC)nc2cc(S(N)(=O)=O)ccc21,3.21% (inactive),
O=c1cc2oc3cc(O)c(O)cc3c(-c3ccccc3O)c-2cc1O,,13 µM (active)
Cn1c(=O)cc2c3c(c(N4CCCCC4)ccc31)C(=O)c1ccccc1-2,-21.2% (inactive),
CC1C2C(c3ccccc3)N(C)C(=O)N(C)C2N(C)C(=O)N1C (stereo not given),-7% (inactive),
O=C1NC(c2ccco2)Nc2sc3c(c21)CCN(Cc1ccccc1)C3 (stereo not given),10.5% (inactive),
COc1ccc(C2C(C(=O)c3cccs3)=C(O)C(=O)N2c2nncs2)cc1 (stereo not given),,20.6 µM (active)
Cc1ccc(-c2nc(C=Nc3ccc(O)cc3)c(O)o2)cc1,-25.6% (inactive),
CC1CC(C)CN(C(=O)c2ccc3c(c2NCCO)C(=O)c2ccccc2C3=O)C1 (stereo not given),-24.5% (inactive),
COc1ccc(/C=C2/N=C(c3cccs3)OC2=O)cc1OC(C)C,-21.7% (inactive),
CN(C)c1ccc(N=Cc2nc(-c3ccccc3)oc2O)cc1,,18.3 µM (active)
